Screening data as filed in PubChem BioAssay.
Shown are actives, neighbours in structure and some others; about 2.4% of the full set was active somewhere.
POLI inh = inhibitors of human DNA polymerase iota | Pol iota fluorescent replication assay, 10 min | Potency, µM (doses to about 115 µM), for the others: top-dose activity, negative = inhibition, actives largely listed as inhibitors | 390,000 tested, 1% active
Target sequence (Q9UNA4 whole entry, looked up): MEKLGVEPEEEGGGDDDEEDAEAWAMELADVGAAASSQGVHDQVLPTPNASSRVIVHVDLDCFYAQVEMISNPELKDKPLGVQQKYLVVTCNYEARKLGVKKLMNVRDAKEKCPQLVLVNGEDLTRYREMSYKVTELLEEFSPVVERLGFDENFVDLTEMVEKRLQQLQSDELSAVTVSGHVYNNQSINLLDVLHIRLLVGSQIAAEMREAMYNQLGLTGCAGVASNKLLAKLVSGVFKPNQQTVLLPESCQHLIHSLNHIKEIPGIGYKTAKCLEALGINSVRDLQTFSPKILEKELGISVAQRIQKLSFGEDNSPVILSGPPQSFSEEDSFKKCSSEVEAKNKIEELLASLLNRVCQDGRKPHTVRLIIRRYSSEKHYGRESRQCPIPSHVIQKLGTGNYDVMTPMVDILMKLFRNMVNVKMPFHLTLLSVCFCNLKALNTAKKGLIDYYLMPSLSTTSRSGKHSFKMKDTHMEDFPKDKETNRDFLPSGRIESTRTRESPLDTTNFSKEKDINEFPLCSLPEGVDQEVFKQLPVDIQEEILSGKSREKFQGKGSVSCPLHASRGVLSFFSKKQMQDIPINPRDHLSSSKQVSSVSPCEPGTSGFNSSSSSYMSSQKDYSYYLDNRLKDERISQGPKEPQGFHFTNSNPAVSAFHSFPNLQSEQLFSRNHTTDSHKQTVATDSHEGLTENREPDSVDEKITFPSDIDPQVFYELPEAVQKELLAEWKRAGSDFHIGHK
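Fluorescent replication assay read twice, at 0 min and 10 min after adding 50 nM (final) substrate. Enzyme (10 nM) and compounds were first incubated 15 min at room temperature; enzyme-free buffer wells were negative controls.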
POLH inh = inhibitors of human DNA polymerase eta; 390,000 tested, 1.2% active; AID 588591; recombinant Pol eta, fluorescent DNA replication assay; Q9Y253; Potency, µM (titrated, usually from 114 µM), inactives show at the top dose activity change, negative = inhibition, hits mostly inhibitors; further: on the % scale 0 is the no-effect control and ±100 the full control effect
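Pol eta (10 nM) was preincubated with compounds for 15 min at room temperature, after which fluorescent replication substrate (50 nM final) was added to start the reaction. Fluorescence was read kinetically at 0 and 10 min.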
TDP1 inh = inhibitors of human tyrosyl-DNA phosphodiesterase TDP1. recombinant TDP1, AlphaScreen DNA substrate cleavage. 350,000 tested, 0.28% active. Potency, µM (top dose mostly 130 µM), inactives show at the highest dose activity change, negative = inhibition, actives largely listed as inhibitors. Q9NUW8; further: on the % scale 0 is the no-effect control and ±100 the full control effect; nearly all actives have a fitted effect of over 40% in size
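Tdp1 1 nM final; 15 min RT w/ cpd; substrate 15 nM, 5 min; beads 10 ug/ml, 10 min; AlphaScreen read. Neg ctrl: no enzyme.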
Pol kappa inh = blocks human DNA polymerase kappa activity; 400,000 tested, 0.53% active; AID 588579; Q9UBT6; purified Pol kappa, fluorescent DNA synthesis assay, 10 min; Potency, µM (doses to about 107 µM), without a hit: top-dose activity, negative = inhibition, hits mostly inhibitors; further: on the % scale 0 is the no-effect control and ±100 the full control effect
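Kinetic fluorescence readout at 0 and 10 min followed reaction start with substrate at 50 nM final. Beforehand, enzyme (10 nM Pol kappa) stood 15 min with compound at room temperature; buffer-only wells were negative controls.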
Pol beta inh = DNA polymerase beta (human) inhibition; 340,000 tested, 1.3% active; Potency, µM (highest dose often 114 µM), for the others: at the highest dose activity change, negative = inhibition, hits mostly inhibitors; Pol beta primer extension/strand displacement, fluorescence kinetic; P06746; further: on the % scale 0 is the no-effect control and ±100 the full control effect
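Pol beta (10 nM) was preincubated with compound for 15 min at room temperature. The reaction was then started with 50 nM substrate and read immediately and after a further 10 min at room temperature.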
FEN1 inh = inhibitors of human flap endonuclease 1 | P39748 | Recombinant FEN1 flap cleavage, fluorescence, 15 min | Potency, µM (top dose mostly 114 µM), for the others: at the highest dose activity change, negative = inhibition, actives largely listed as inhibitors | 390,000 tested, 0.35% active | AID 588795; further: on the % scale 0 is the no-effect control and ±100 the full control effect; nearly all actives have a fitted effect of over 65% in size
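Enzyme 10 nM, 15 min RT preincubation with compound; start with substrate 50 nM final; reads at 0 and 15 min; qHTS titration, four-parameter Hill fit.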
Active calls of the source: *; ? = inconclusive; . = no result given; ! = not confirmed by another sample; [ ] = dose if it differs, or a comment. The call rests on the fitted dose curve; in most records, active means well fitted curve in the direction sought with a large enough effect; inconclusive means small, poorly fitted or top-dose-only effect, or another doubt; inactive means no such curve, though single readings can be large; an effect the other way counts as inactive or inconclusive. Potency means the concentration at half of the fitted maximal effect.

SMILES | POLI inh | POLH inh | TDP1 inh | Pol kappa inh | Pol beta inh | FEN1 inh
CN1C(=O)C(C)(C)c2cc(S(=O)(=O)N3CCN(c4cccc(Cl)c4)CC3)ccc21 | ? | 0.4% | . | -35.8% | 14.1µM* | -10.9%
CC1(C)CC(=O)C2=C(C1)c1c(ccc3ccccc13)NC2c1ccc(C(=O)O)cc1 (stereo not given) | 21.2% | 4.0% | . | -8.8% | 15.3% | -14.3%
Cc1cccc(Cn2cnc3c(cnn3C(C)(C)C)c2=O)c1F | -0.2% | . | . | 1.9% | . | -22.8%
CCOC(=O)C1=C(COC(=O)COc2ccccc2OCC)NC(=O)NC1C (stereo not given) | 2.7% | -5.0% | -8.9% | 2.0% | . | 4.6%
CCc1ccc(Nc2nnc(SCC(=O)NC(=O)CN3CCCC3=O)s2)cc1 | 44.7µM* | 44.7µM* | 17.8µM* | -42.7% | . | -2.3%
CC(C)Sc1oc(-c2ccco2)nc1S(=O)(=O)c1ccc(F)cc1 | ? | 70.8µM* | 4.4% | ? | 28.2µM* | -17.9%
CCCCC(OC(=O)CNC(=O)c1ccccc1)C(=O)Nc1cc(C(F)(F)F)ccc1Cl (stereo not given) | . | . | 1.4% | . | . | .
CCOc1cccc2sc(N(CCN(CC)CC)C(=O)c3ccco3)nc12 | -10.2% | -15.5% | 3.7% | -10.7% | 7.6% | 5.7%
Cc1ccc(C)c(NC(=O)Cn2ncc3c(C)n(Cc4ccc(F)cc4)c(C)c3c2=O)c1 | 4.8% | ? | 2.5% | -1.9% | ? | 6.4%
CCNC(=O)NCc1cccc(Cl)c1 | . | . | 2.7% | 1.7%[19.4 µM] | . | .
COc1ccc(-c2nc(C)c(CCNC(=O)c3c(F)cccc3F)s2)cc1 | 8.9% | -7.3% | 0.0% | -9.0%[60.1 µM] | 3.3% | 8.3%
CCN1C(=O)c2ccccc2S(=O)c2ccc(C(=O)N3CCN(c4ccccc4OC)CC3)cc21 (stereo not given) | 2.3% | 3.5% | 4.6% | -6.5% | -20.3% | -9.4%
Cc1cccc(C)c1NC(=O)Cn1c(=O)n(Cc2ccc3c(c2)OCO3)c(=O)c2oc3ccccc3c21 | 4.9% | 10.6% | 2.6% | 0.5% | 2.1% | 6.8%
C=C(NC(=O)C(=C)NC(=O)c1csc(C2=NC3c4csc(n4)C4NC(=O)c5csc(n5)C(C(C)(O)C(C)O)NC(=O)C5CSC(=N5)/C(=C/C)NC(=O)C(C(C)O)NC(=O)c5csc(n5)C3(CC2)NC(=O)C(C)NC(=O)C(=C)NC(=O)C(=C)NC(=O)C(C(C)C)NC2C=Cc3c(C(C)O)cc(nc3C2O)C(=O)OC4C)n1)C(N)=O (stereo not given) | 22.4µM* | ? | . | -18.9% | . | 2.2%
Cc1nn(-c2ccccc2)c(Cl)c1/C=N/Nc1ccc(Cl)c(C(=O)O)c1 | 76.6% | 5.6% | 5.5% | -24.2% | 29.0% | -4.1%
O=C(O)c1c2c(nc3ccc(Cl)cc13)CCC2 | 20.0% | ? | . | -25.4% | 15.8µM* | -10.7%
CC(C)(C)n1ncc2c(=O)n(Cc3cccc(OC(F)F)c3)cnc21 | -0.5% | . | . | -9.4% | . | -0.6%
Cc1cc(NC(=O)CCNS(=O)(=O)c2ccc3c(c2)CCCC(=O)N3)ccc1Br | -24.7% | -0.5% | -1.1% | -4.3% | -5.4% | 15.9%
COc1ccc(C=C2c3ccccc3C(=O)c3ccccc32)cc1O | . | . | 23.3% | 0.3%[60.1 µM] | . | .
NC(CSCSCC(N)C(=O)O)C(=O)O (stereo not given) | . | . | 5.4% | -3.3%[60.1 µM] | . | .
COc1ccc(Br)cc1C(=O)NC(=S)Nc1ccc(Cl)c(C(=O)O)c1 | ? | ? | -7.9% | -13.0% | 12.5% | -4.6%
COc1ccc(NC(=O)CC2C(=O)N(c3ccc(OC)cc3)C(=O)N2CCC2=CCCCC2)cc1 (stereo not given) | 29.4% | -10.6% | 6.4% | 0.0% | 0.1% | -13.5%
COC(=O)c1cnn(-c2ccc(C(=O)Nc3ccc(C(C)=O)cc3)cc2)c1N | 20.1% | 0.9% | 35.5µM* | -9.3%[60.1 µM] | 10.4% | 17.2%
Cc1ccc2oc(-c3ccccc3C(=O)O)cc(=O)c2c1 | -1.1% | -0.9% | 2.0% | -7.7% | ? | -1.6%
Cc1cc(C)c(S(=O)(=O)/N=C2/C=C(SCC(=O)O)C(=O)c3ccccc32)cc1C | 6.31µM* | 20µM* | 9.8% | -13.7% | ? | 10µM*
SMILES | POLI inh | POLH inh | TDP1 inh | Pol kappa inh | Pol beta inh | FEN1 inh
CCCc1cc(=O)[nH]c(-n2[nH]c3c(c2=O)CCCC3)n1 | 15.8µM* | -13.9% | 4.8% | -16.8% | 11.8% | 3.5%
CN(C)CCNC(=O)c1cccc2nc3c(ccc4ccccc43)nc12 | 79.4µM* | ? | . | ? | . | 12.6µM*
Cc1ccc(CNc2ccc3nnc(-c4ccccc4)n3n2)cc1 | 27.5% | ? | 2.6% | -0.3% | 56.2µM* | 11.8%
O=C(O)c1ccccc1C(=O)c1ccc(Sc2ccc(Cl)cc2)c([N+](=O)[O-])c1 | 14.6% | -14.0% | 8.6% | 0.0% | 79.4µM* | -21.0%
Cc1cccc(N2CCn3c2nc2c3c(=O)n(CCCc3ccccc3)c(=O)n2C)c1 | -3.4% | -10.0% | 1.3% | -29.1% | 89.1µM* | 3.4%
Clc1ccc(CNc2ncnc3nc[nH]c23)cc1 | 7.8% | . | 2.2% | -2.7% | . | -15.3%
O=C(O)c1ccc(N2C(=O)/C(=C/C=C/c3ccccc3)SC2=S)cc1 | ? | 50.1µM* | -4.3% | -3.2%[60.1 µM] | ? | -7.0%
O=c1c2c(nc3c(-c4ccc(Cl)cc4)c[nH]n13)CCC2 | 19.6% | -17.4% | 10.1% | -9.3% | 89.1µM* | -4.7%
O=C(COC(=O)c1cccc(Br)c1)NCc1ccco1 | 25.1µM* | 79.4µM* | -0.2% | ? | . | -1.1%
Nc1nonc1C(=O)N/N=C/c1ccc(-c2cccc(C(=O)O)c2)o1 | . | . | . | . | 17.8µM* | .
CCc1cccc(NC(=O)CN2C(=O)CCc3cc(S(=O)(=O)N4CCOCC4)ccc32)c1 | 24.0% | -18.7% | 1.2% | -3.6%[60.1 µM] | 6.2% | -3.7%
CCCn1c2ccccc2c2cnn(CC(=O)NCCc3ccc(OCC)cc3)c(=O)c21 | 25.5% | 4.1% | 3.7% | -1.0% | -2.8% | 0.2%
COc1ccc(CCNC(=O)c2cc3sccc3n2Cc2ccc(Cl)cc2)cc1OC | 12.7% | -13.3% | 3.8% | -7.9% | 9.9% | 3.7%
COc1ccc(-c2coc3cc(O)ccc3c2=O)c(O)c1O | . | . | . | 1.78µM* | . | .
O=C(COC(=O)c1ccccc1)NCc1ccco1 | 28.2µM* | 12.6µM* | . | ? | 25.1µM* | -11.5%
O=C(NCCNCc1ccccc1)c1ccco1 | 20µM* | 50.1µM* | . | ? | . | -20.8%
CCOC(=O)N1CCN(C(=O)Cc2ccccc2[N+](=O)[O-])CC1 | 1.4% | 0.5% | 3.3% | -7.8% | 31.0% | -10.8%
COc1ccc(/C=N/NC(=O)c2ccc(NC(C)=O)cc2)cc1COc1ccc(F)cc1F | 35.5µM* | ? | . | -55.0% | 35.5µM* | ?
COc1ccc2ccccc2c1C(O)c1nccn1C (stereo not given) | 25.1µM* | -8.8% | 4.2% | -26.5% | -14.0% | ?
